Results reported in ChEMBL document CHEMBL4513216, “Probing the Open Global Health Chemical Diversity Library for Multistage-Active Starting Points for Next-Generation Antimalarials” (ACS Infect Dis, 2020).
The whole screen tested about 69,000 compounds, of which about 8,600 (12%) showed an effect of 50% or more. The full list was thinned out, with strong results kept by preference.

The molecules below were run on Plasmodium berghei (assay: Screen against P. berghei liver stage (PbLuc), transformed with Luciferase, at 10uM). Details: tested at 10 uM.
Type: functional, HepG2

Row | SMILES | INHIBITION [%]
1 | CCCNC(=O)C1CCCN(Cc2csc(C(C)(C)C)n2)C1 (centres undefined) | -62.8
2 | Cc1cccc(-n2cnc(Cl)c2C(=O)O)c1 | 8.08
3 | CC(=O)c1cccc(-c2c[nH]c(C)n2)c1 | -30.5
4 | CC(C)NC(=O)C1CN(C(=O)Nc2cccc(F)c2)CC12CCOCC2 (centres undefined) | 17.1
5 | CN1CCO[C@H]2CN(C(=O)c3ccoc3)C[C@H]21 | 54.4
6 | CCN(CC(=O)NC)S(=O)(=O)c1cnc2c(c1)c(C)nn2C | 12.7
7 | Cc1n[nH]c(C)c1NC(=O)CCc1cccc(C2CCCN(C)C2)n1 (centres undefined) | 29.3
8 | Cc1cnn(C2CN(Cc3nc4cc(Cl)ccc4n3C)C2)c1 | -10.6
9 | O=C(NC1CCCC1)[C@@H]1C[C@@H]2CCN(Cc3ccoc3)C[C@H]2O1 | 54.8
10 | Nc1cc(-c2ccc(C(=O)O)cc2O)c2cc[nH]c2n1 | 2.91
11 | CN(Cc1nnc(C2CC2)o1)C1CCN(CCc2cccs2)C1 (centres undefined) | 56.7
12 | CC(C)N1CCC(Cc2cncc(-c3ccccc3C(=O)O)n2)C1 (centres undefined) | 15.9
13 | COCCn1ccc2c(cnc3nc(SC)nn32)c1=O | 38.4
14 | O=C(CC1CC1)NCc1cn2c(n1)CN(Cc1cccc(F)c1)CC2 | 50.9
15 | N#Cc1ccnc(N2CCN(C3CCOC3=O)CC2)c1 (centres undefined) | -33.1
16 | COc1ccc(NC(=O)c2cnc(C3CCN(C(C)=O)C3)nc2C)cc1 (centres undefined) | 25.55
17 | COCc1cc(O)nc(C2CCCN(Cc3cc(OC)ccc3F)C2)n1 (centres undefined) | 52.3
18 | Cc1cc2n(n1)CC(CNCc1ccc(N3CCOCC3)nc1)CN2 (centres undefined) | -2.143
19 | O=C1OC2(CCNCC2)CN1CC(=O)N1CCCC1c1ccco1 (centres undefined) | 16.8
20 | CCNC(=O)[C@@H]1C[C@H](N)CN1C(=O)CCc1ccc(C)c(C)c1 | 30.9
21 | COc1ccccc1C(C)(C)NC(=O)NC1CCC(O)CC1 (centres undefined) | -30.3
22 | COc1ncc(-c2nccn2-c2ccccc2CN2CCOCC2)cn1 | 32.3
23 | Cc1nc(CCCNC(=O)C2CC(=O)N(C3CC3)C2)sc1C (centres undefined) | 56.8
24 | Cc1c(F)cc(C(=O)O)cc1S(=O)(=O)Nc1ccc(C#N)cc1 | 14.55
25 | COc1cccc(S(=O)(=O)CCN2CCN(CC(F)F)CC2)c1 | 28.2
26 | Cc1nn(CCO)c(C)c1CNC1CCCCc2ccccc21 (centres undefined) | 17.8
27 | CN(C)S(=O)(=O)c1ccc(CN2CCCC2c2cccs2)o1 (centres undefined) | 22.3

Row | SMILES | INHIBITION [%]
28 | CCn1nc(CC(C)C)cc1C(=O)NCCS(=O)(=O)N(C)C | 7.25
29 | COCC(C)NCc1ccc2[nH]c(C)c(C)c2c1 (centres undefined) | 2.9
30 | Cc1ccc(CN2CC[C@@H](NS(C)(=O)=O)[C@@H]2Cc2ccncc2)o1 | -7.94
31 | O=C(Cn1nc2ccccc2n1)N1CCCn2cncc2C1 | 1.37
32 | O=C(CCc1ccncc1)N1CCCC(N2CCNC2=O)C1 (centres undefined) | 37.9
33 | O=C(Cc1ccncc1)N1CCC2(CC1)CC(c1ccccc1)CO2 (centres undefined) | 95.5
34 | CN(C)C(=O)c1cccc(CN2CCN(CCO)CC2)c1 | -170
35 | O=C(O)c1c(-c2cncnc2)ncc2c1CCN(CC1CCOC1)C2 (centres undefined) | 43
36 | COC(=O)C(C)NCc1ccc2[nH]c(C)c(C)c2c1 (centres undefined) | 46.4
37 | CC(=O)N1CCc2nnc(C3CCCN3CC3CCCCC3)n2CC1 (centres undefined) | -5.71
38 | CC(NC1(CNC(=O)NC2CC2)CCOCC1)c1ccccc1 (centres undefined) | 43.1
39 | c1cnc(OCc2nnc3n2CCN(CC2CCOCC2)C3)nc1 | 6.66
40 | CC(=O)Nc1nc(-c2ccc(C)c(C)c2)c[nH]1 | 7.22
41 | CCSc1cc(C(=O)NCCNC(=O)N(C)C)ccn1 | -22.8
42 | CCc1nc(CN(C(C)=O)C2CCN(CC3CCOCC3)C2)no1 (centres undefined) | 17.4
43 | Cn1ncc2c1CN(C(=O)Cc1ccccn1)CC2COCC1CC1 (centres undefined) | 64.9
44 | CCc1nc(CN2CCOC(CNc3cccnn3)C2)cs1 (centres undefined) | 41.5
45 | CCCNc1ncc(CN2CCC3(CCNC(=O)CC3)CC2)cn1 | -41.8
46 | COc1c(CNC2CCCOc3ccc(F)cc32)c(C)nn1C (centres undefined) | -63.5
47 | O=S(=O)(N1CCOCC1)N1CCc2sccc2C1 | 76.8
48 | Cc1cc(CNC(=O)c2cc(NC(=O)C(C)C)ccc2Cl)no1 | 68.3
49 | CSCC(=O)N1CCC2(CC1)c1ccccc1CC2O (centres undefined) | 65.1
50 | CN(CC(=O)NC1CC1)C(=O)c1csc(Br)c1 | 37.2
51 | Cc1ccc(C2(CN3CCN(Cc4cnc(C)n4C)CC3)CC2)cc1 | 12.8
52 | CC(C)CCNC(=O)c1csc(NC2CC2)n1 | -70.8
53 | NC(=O)c1ccc(NC(=O)Cn2cc(I)cn2)cc1 | 40
54 | CC(C)(C)n1ncc2c1NC(=O)CC2c1cccc(O)c1 (centres undefined) | -5.22
